MARV entry inh: qHTS for inhibitors of binding or entry into cells for Marburg Virus. Potency, µM (doses to about 37.8 µM), without a hit: top-dose activity change, negative = inhibition, most hits filed as inhibitors. actives 1.8% (n = 300,000). Marburg virus pseudotyped entry inhibition, cell reporter; calls by dose curve; tested in HEK293 cells; also: potency is read from the fitted curve at half-maximal effect
HCMV antiviral: qHTS Assay for inhibitors of the human cytomegalovirus (HCMV); HFF cells, HCMV-luciferase reporter, 72 h; hits give low values; activity change, negative = inhibition, % at 57.5 µM; actives 4.5% (n = 410,000); in the data active = activity change below about -60%; inconclusive = no clear call, values can overlap the other calls; inactive = above about -39%
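Two-dose cell screen: HFF monolayers treated with compounds and infected with luciferase-expressing HCMV at 1 PFU/cell, 72 h at 37C, then lysed for luciferase measurement.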
HCV inhibitor: qHTS Assay for Inhibitors of Hepatitis C Virus (HCV) | Huh7.5.1 HCVcc-Cre infection, luciferase reporter, 44 h | Potency, µM (doses to about 41.8 µM), inactives show at the highest dose activity change, negative = inhibition, hits mostly inhibitors | actives 3.4% (n = 340,000) | AID 651820, 2012; active = well fitted inhibition curve with a large enough effect; inconclusive = small, poorly fitted or top-dose-only effect, or another doubt; inactive = no such curve, though single readings can be large or run the other way; also: potency is read from the fitted curve at half-maximal effect
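After 44 h co-culture of compound, cells and HCVcc-Cre (~0.5 moi), substrate is added for 15 min at room temperature and luciferase measured over 15 sec. Cells were seeded at 1,000/well and pre-cultured 4 h.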
VACV Venus inh: qHTS for Stage-Specific Inhibitors of Vaccinia Orthopoxvirus: Venus Reporter Primary qHTS; Vaccinia virus Venus reporter expression, fluorescence; Potency, µM (doses to about 36.5 µM), without a hit: top-dose activity change, negative = inhibition, actives largely listed as inhibitors; actives 0.46% (n = 330,000); AID 720580, 2013; calls by dose curve; tested in A549 cells; also: potency is read from the fitted curve at half-maximal effect; nearly all actives have a fitted effect of over 30% in size
VACV mCherry inh: qHTS for Stage-Specific Inhibitors of Vaccinia Orthopoxvirus: mCherry Reporter Primary qHTS; actives 0.63% (n = 310,000); Vaccinia virus mCherry reporter infection, fluorescence; Potency, µM (highest dose often 36.5 µM), for inactives: at the highest dose activity change, negative = inhibition, actives largely listed as inhibitors; AID 720579, 2013; calls by dose curve; tested in A549 cells; also: potency is read from the fitted curve at half-maximal effect; nearly all actives have a fitted effect of over 35% in size
Lassa entry inh: qHTS for Inhibitors of binding or entry into cells for Lassa Virus | Lassa virus pseudotype entry inhibition, cell reporter | Potency, µM (titrated, usually from 37.9 µM), inactives show at the top dose activity change, negative = inhibition, hits mostly inhibitors | actives 1.2% (n = 300,000) | AID 540256, 2011; calls by dose curve; tested in HEK293 cells; also: potency is read from the fitted curve at half-maximal effect; nearly all actives have a fitted effect of over 50% in size
* = called active by the depositor; [ ] = remark or other dose. Hits are enriched below; roughly 7.8% of the tested compounds scored in any of these assays. % is scaled to controls: 0 for no effect and ±100 for the full control effect.

Screening COc1cccc(C(Nc2ccccc2)c2ccc3ccc(C)nc3c2O)c1 (stereo not drawn) returned HCMV antiviral -35.8, VACV Venus inh inconclusive and VACV mCherry inh 7.08µM*.
For COc1cn(-c2ccccc2)nc1C(=O)Nc1ccc(C)cc1 the results were MARV entry inh inconclusive, HCMV antiviral 37.2, HCV inhibitor inconclusive, VACV Venus inh -24.2%, VACV mCherry inh -29.3% and Lassa entry inh inconclusive.
`CCCN(CCC)S(=O)(=O)c1ccc(C(=O)Nc2nc3c(s2)CCc2ccccc2-3)cc1` gave MARV entry inh inconclusive, HCMV antiviral -72.1*, HCV inhibitor 22.7%, VACV Venus inh 0.6%, VACV mCherry inh -16.3% and Lassa entry inh inconclusive.
For CC(=O)N1c2ccc(S(=O)(=O)N3CCC(C(=O)Nc4cccc(C)c4)CC3)cc2CC1C (stereo not drawn) the results were MARV entry inh inconclusive, HCMV antiviral -68.5*, HCV inhibitor inconclusive, VACV Venus inh -3.0%, VACV mCherry inh -1.0% and Lassa entry inh inconclusive.
Screening Cc1cc(C)c(S(=O)(=O)NCc2ccc3c(c2)cc(C)n3C)c(C)c1 returned HCMV antiviral -93.1*, HCV inhibitor inconclusive, VACV Venus inh 12.1% and VACV mCherry inh 28.2%.
`O=C1C(Cl)=C(NCCCO)C(=O)c2ccccc21` gave MARV entry inh inconclusive, HCMV antiviral -29.1, HCV inhibitor 12.6µM*, VACV Venus inh -9.7% and Lassa entry inh -18.2%.
`COc1ccccc1NC(=O)c1ccc(-c2ccccc2[N+](=O)[O-])o1` gave MARV entry inh inconclusive, HCMV antiviral -14.7, HCV inhibitor 11.2µM*, VACV Venus inh -14.8% and VACV mCherry inh -25.0%.
Screening Cc1ccccc1NC(=O)c1nc(SCc2ccccc2F)ncc1Cl returned VACV Venus inh -18.1% and VACV mCherry inh 24.1%.
`O=C(Nc1ccccc1Br)C1CCN(S(=O)(=O)c2cccs2)CC1` gave MARV entry inh inconclusive, HCMV antiviral -74.8*, HCV inhibitor 4.1%, VACV Venus inh -12.0%, VACV mCherry inh -21.6% and Lassa entry inh 3.4%.
COC1=C(C(=O)c2ccccc2)C(=O)[C@@]2(CC=C(C)C)C[C@@H]([S+](=O)([O-])c3ccccc3)C(C)(C)[C@@]1(CC=C(C)C)C2=O was read as MARV entry inh -16.6%[14.2 µM] and Lassa entry inh inconclusive.
O=Cc1cnc(N2CCN(Cc3ccccc3)CC2)s1 was read as MARV entry inh 12.2%[46.1 µM], HCMV antiviral -63.5*, HCV inhibitor 17.1%, VACV Venus inh -12.1%, VACV mCherry inh inactive and Lassa entry inh -14.7%[46.1 µM].
Screening COc1ccc(C=C2CS(=O)(=O)CC(=Cc3ccc(OC)cc3)C2=O)cc1 returned HCMV antiviral -99.2*, VACV Venus inh inconclusive and VACV mCherry inh inconclusive.
`COC(=O)c1cn(C(=O)c2ccc(C)cc2)c2ccccc12` gave HCMV antiviral -7.3 and HCV inhibitor -29.4%.
`Cc1ccc2nc(-c3ccc(NC(=O)COC(=O)c4ccc([N+](=O)[O-])o4)cc3)sc2c1` gave MARV entry inh 3.98µM*, HCMV antiviral inconclusive, HCV inhibitor 12.7%, VACV Venus inh -22.4%, VACV mCherry inh inactive and Lassa entry inh 7.08µM*.
S=c1[nH]nc(CN2CCCC2)n1Cc1ccccc1 was read as MARV entry inh inconclusive, HCMV antiviral -22.3, HCV inhibitor 6.8%, VACV Venus inh 1.0%, VACV mCherry inh inactive and Lassa entry inh 13.3%.
`Cc1ccc(-n2c(SCC(=O)NC3CCS(=O)(=O)C3)nc3ccccc3c2=O)c(C)c1` (stereo not drawn) gave HCMV antiviral -23.7, VACV Venus inh -14.1% and VACV mCherry inh inactive.
